# Assay results as given in PubChem BioAssay (NCI).
# Compounds without any hit were thinned out: in the full panel of roughly 83,000, 20% have a hit.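 A percent growth of 40 corresponds to 60% growth inhibition; 0 means no net growth; -100 means all cells died. Active threshold: below 10.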 Values without a mark were called inactive. Activity calls are given as the source filed them.
# System: HL-60(TB) leukemia
# Assay: NCI-60 one-dose screen, 48 h (100 = growth as untreated, 0 = no growth, -100 = all killed)
# Conditions: 10 µM unless noted
row,SMILES,growth
1,C#COc1cccc(Nc2ncnc3cc(NC(=O)[C@@H](C)Cl)ccc23)c1,10.9% [6.25 µM]
2,c1ccc(CNc2ccc3nc(CCC4CCCCC4)[nH]c3c2)cc1,47%
3,COc1ccc(C2=NNC(c3sc(Cl)nc3Cl)C2)cc1 (stereo unspecified),85.8%
4,O=C(CCc1nnc(Cn2cncn2)o1)c1nc2ccccc2[nH]1,108%
5,O=C(CN1CCN(c2cc3c(cc2F)c(=O)c(C(=O)O)cn3C2CC2)CC1)N/N=C/c1ccco1,103%
6,S=c1nc(-c2ccccc2)oc(=NC2CCCCC2)n1C1CCCCC1,-36.5% (active)
7,Cc1cc(SC#N)ncn1,102%
8,CCOC(=O)c1c(NC(=O)CSc2n[nH]c3nc4ccccc4n23)sc(CC)c1C,97.9%
9,Nc1c(C(=O)c2ccc(Cl)cc2)sc(Nc2ccccc2)c1-c1nc2ccccc2s1,69.6%
10,Clc1ccc2c(NCCNc3nc(N4CCOCC4)nc4ccccc34)ccnc2c1,-65.4% (active)
11,COc1ccc(/C=C(\C#N)n2nnc3cc(F)c(F)cc32)c(OC)c1OC,10.4%
12,COc1cc2c(=O)[nH]c3cc([N+](=O)[O-])ccc3c2cc1[N+](=O)[O-],71.1%
13,N#CC1(C#N)C(c2cccs2)NC(c2cccs2)C1(C#N)C#N (stereo unspecified),99%
14,O=C1OCC2=C1C(c1cccc(Cl)c1)c1cc3c(cc1N2CCO)OCO3 (stereo unspecified),-19.3% (active)
15,CC(C)(C)c1ccc([I+]c2ccc(C(C)(C)C)cc2)cc1,-38.7% (active)
16,COCCOc1ccc(-c2nc3ccc(-c4nc5ccc(N6CCN(C)CC6)cc5[nH]4)cc3[nH]2)cc1,3.73% (active)
